Data published in PMC4336329 (PLoS ONE, 2015).
The whole screen tested about 310,000 compounds, of which about 14,000 (4.5%) showed an effect of 50% or more. Effects have a minus sign here. The full list was thinned out, with strong results kept by preference.

Target: human ether-à-go-go-related gene (hERG) potassium channel (human, UniProt Q12809)
Assay: primary screen, population patch clamp on CHO cells stably expressing hERG; higher = less effect of the substance
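Also: peak tail current of the secondary pulse compared with the same well before compound.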

Sequence of human ether-à-go-go-related gene (hERG) potassium channel (Q12809 whole entry, looked up): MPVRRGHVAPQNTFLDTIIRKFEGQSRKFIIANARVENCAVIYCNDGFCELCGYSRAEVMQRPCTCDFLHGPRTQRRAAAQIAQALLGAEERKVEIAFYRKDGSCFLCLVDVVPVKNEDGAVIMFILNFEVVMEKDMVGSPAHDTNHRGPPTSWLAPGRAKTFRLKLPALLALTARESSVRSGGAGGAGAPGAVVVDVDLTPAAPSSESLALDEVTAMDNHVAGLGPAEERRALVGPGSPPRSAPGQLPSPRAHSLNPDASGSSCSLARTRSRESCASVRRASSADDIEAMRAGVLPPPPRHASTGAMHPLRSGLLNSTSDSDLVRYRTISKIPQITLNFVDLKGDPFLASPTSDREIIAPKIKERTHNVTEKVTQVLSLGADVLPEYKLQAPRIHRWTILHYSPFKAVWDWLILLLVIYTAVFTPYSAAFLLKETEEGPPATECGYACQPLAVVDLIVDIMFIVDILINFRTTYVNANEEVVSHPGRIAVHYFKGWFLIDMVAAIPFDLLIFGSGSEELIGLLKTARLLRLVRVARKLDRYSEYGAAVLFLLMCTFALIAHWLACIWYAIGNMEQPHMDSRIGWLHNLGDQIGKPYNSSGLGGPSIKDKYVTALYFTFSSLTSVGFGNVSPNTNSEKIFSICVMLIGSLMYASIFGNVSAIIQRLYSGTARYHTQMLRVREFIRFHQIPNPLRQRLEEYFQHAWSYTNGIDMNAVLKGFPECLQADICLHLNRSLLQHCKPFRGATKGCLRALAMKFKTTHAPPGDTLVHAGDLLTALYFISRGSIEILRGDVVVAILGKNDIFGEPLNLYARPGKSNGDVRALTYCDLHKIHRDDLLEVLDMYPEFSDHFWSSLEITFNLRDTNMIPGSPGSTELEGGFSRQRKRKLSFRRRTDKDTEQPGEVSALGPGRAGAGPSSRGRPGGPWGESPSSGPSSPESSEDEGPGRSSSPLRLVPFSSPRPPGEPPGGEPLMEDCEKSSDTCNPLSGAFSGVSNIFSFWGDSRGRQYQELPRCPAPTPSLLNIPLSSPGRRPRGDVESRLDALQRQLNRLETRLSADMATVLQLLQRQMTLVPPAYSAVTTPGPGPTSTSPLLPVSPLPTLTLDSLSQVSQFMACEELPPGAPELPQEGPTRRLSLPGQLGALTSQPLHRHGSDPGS

In order of rising “hERG current change (%, negative = inhibition) at 10uM” value:
1. Cc1ccc(/C=C/C(=O)NCCCN2CCN(CCCNC(=O)/C=C/c3ccc(C)o3)CC2)o1  -78.3%
2. O=C(/C=C/c1ccc(F)cc1)NCCCN1CCN(CCCNC(=O)/C=C/c2ccc(F)cc2)CC1  -73.2%
3. O=C(/C=C/c1ccc(Cl)cc1)NCCCN1CCOCC1  -71%
4. COc1cc(C(=O)OCCCN2CCCN(CCCOC(=O)c3cc(OC)c(OC)c(OC)c3)CC2)cc(OC)c1OC.Cl  -67.8%
5. O=C(CN1CCN(S(=O)(=O)c2ccc(Br)cc2)CC1)Nc1ccccc1F  -62.5%
6. CCN(CC)CCn1cnc2c1c(=O)n(CCOC(=O)c1cc(OC)c(OC)c(OC)c1)c(=O)n2C.Cl  -60.3%
7. CC1CC(C)CN(S(=O)(=O)c2ccc3oc(=O)ccc3c2)C1 (stereo not drawn)  -59.5%
8. COc1ccc(/C=C/C(=O)NCCCN2CCCCCC2)cc1  -58.3%
9. O=C(CN1CCN(S(=O)(=O)c2ccc(F)cc2)CC1)Nc1ccccc1F  -56.1%
10. COc1ccc(S(=O)(=O)N2CCCN(CC(=O)Nc3ccccc3F)CC2)cc1  -55.7%
11. COc1ccc(NC(=O)CN2CCCN(S(=O)(=O)c3ccc(F)cc3)CC2)c(OC)c1  -54.6%
12. O=C(OCCCN1CCCCC1)c1ccc(O)cc1  -54.6%
13. O=c1ccc2cc(S(=O)(=O)N3CCN(c4ccc(Cl)cc4)CC3)ccc2o1  -52.8%
14. COc1cc2ccccc2cc1C(=O)Nc1nnc(-c2ccncc2)o1  -52.3%
15. CCN(CC)CCCCCCCCOC(=O)c1cc(OC)c(OC)c(OC)c1.Cl  -50.1%
16. O=C(CN1CCCN(S(=O)(=O)c2ccc(F)cc2)CC1)Nc1ccccc1Br  -49.1%
17. Cc1ccc(OCc2nnc(SCC(=O)c3ccccc3)n2Cc2ccco2)cc1  -47.1%
18. COc1ccc(/C=C/C(=O)NCCCN2CCCC2)cc1  -44.5%
19. O=C(/C=C/c1ccco1)NCCCN1CCN(CCCNC(=O)/C=C/c2ccco2)CC1  -43.5%
20. CC(C)c1ccc(/C=C/C(=O)NCCCN2CCOCC2)cc1  -39%
21. Fc1ccc(-c2c[nH]c(=S)n2Cc2ccccc2)cc1  -38%
22. O=C(OCCN1CCCCC1)c1ccc(O)cc1  -35.4%
23. Cc1cc(=O)oc2cc(OCC(=O)N3CCN(C(C)c4ccccc4)CC3)c(Cl)cc12 (stereo not drawn)  -35.1%
24. O=C(CCN1CCN(S(=O)(=O)c2ccc(Br)cc2)CC1)Nc1ccccc1F  -31.2%
25. COc1ccc(/C=C/C(=O)NCCCN2CCOCC2)cc1  -29.4%
26. Cc1ccc(Cn2c(SCC(=O)NCC3CCCO3)nc3c2c(=O)n(C)c(=O)n3C)cc1 (stereo not drawn)  -28.4%
27. O=C1CN(O)C=C2N=c3ccccc3=C2N1c1ccc([N+](=O)[O-])cc1  -26.6%
28. COc1cc2ccccc2cc1C(=O)Nc1ccncc1  -24.8%
29. O=C(/C=C/c1ccc(Cl)cc1)NCCN1CCOCC1  -24%
30. O=C(NCc1ccncc1)c1ccc(Cl)c(S(=O)(=O)N2CCCCC2)c1  -22.4%
31. Cc1ccc(S(=O)(=O)N2CCCCC2)cc1NC(=O)CSc1nnc(N)s1  -20.2%
32. CC1CCCN(S(=O)(=O)c2ccc3oc(=O)ccc3c2)C1 (stereo not drawn)  -19.4%
33. COC(=O)[C@@]1(Cc2ccc(OC)cc2)[C@H]2c3cc(C(=O)N(C)C)n(CCSCCO)c3C[C@H]2CN1C(=O)c1ccccc1  -18.4%
34. O=C(OCCCOC(=O)c1ccc(O)cc1)c1ccc(O)cc1  -17.3%
35. Cn1nccc1C(=O)N/N=C/c1cccnc1  -14.8%
36. COc1cc(C2C(C#N)=C(N)N(c3cccnc3)C3=C2C(=O)CCC3)ccc1O (stereo not drawn)  -12%
37. CCN(CC)CC(C)OC(=O)c1cc(OC)c(OC)c(OC)c1.Cl (stereo not drawn)  -11.5%
38. O=C(CCN1CCN(S(=O)(=O)c2ccc(F)cc2)CC1)Nc1ccccc1F  -8.34%
39. O=C(Nc1ccon1)C(Sc1ccccc1)c1ccccc1 (stereo not drawn)  -8.32%
40. CSc1ccccc1NC(=O)CSCc1ccc(C)cc1  -7.79%
41. COc1ccc(NC(=O)N2CCN(S(=O)(=O)c3ccc(F)cc3)CC2)c(OC)c1  -6.4%
42. COc1cc(C(=O)OCCN2CCOCC2)cc(OC)c1OC  -5.95%
43. COc1ccc(S(=O)(=O)N2CCN(CC(=O)Nc3ccccc3OC)CC2)cc1  -5.56%
44. COC(=O)Nc1ccc(S(=O)(=O)N2CCCCC2)cc1  -4.21%
45. C=CCN1C(=O)C(O)(CC(=O)c2ccc(OC)cc2OC)c2cc(Br)ccc21 (stereo not drawn)  -3.68%
46. Cc1ccsc1C(=O)c1sccc1C  -3.08%
47. O=C(Nc1nnc(-c2ccncc2)o1)c1ccc2ccccc2c1  -3.08%
48. CCOc1ccc(N2C(=O)CN=C2Nc2ccccc2Cl)cc1  -2.73%
49. COc1cc(C(=O)OCCn2c(=O)c3c(ncn3CCN(C)C)n(C)c2=O)cc(OC)c1OC.Cl  -2.6%
50. COc1ccc(NC(=O)c2ccc(-n3cncn3)c([N+](=O)[O-])c2)cc1OC  -2.52%
51. COCc1nc(-c2ccc(-c3ccccc3)nc2OC)no1  -2.5%
52. COc1ccc(NC(=O)C(NC(=O)CC2NC(=O)NC2=O)c2ccccc2)cc1 (stereo not drawn)  -2.49%
53. O=C(Nc1ncc(S(=O)(=O)c2ccc([N+](=O)[O-])cc2)s1)c1cccnc1  -2.29%
54. CC1(C)CC(CC(=O)Nc2ccccc2[N+](=O)[O-])C(=O)O1 (stereo not drawn)  -1.77%
55. CCn1nc(C)cc1C(=O)N1CCCC(C(=O)c2ccccc2SC)C1 (stereo not drawn)  -1.16%
56. CSc1ccc(CCNC(=O)c2cc(-c3ccccc3)c(N3CCOCC3)s2)cc1  -1.02%
57. O=c1ccc2cc(S(=O)(=O)N3CCN(c4ccccc4)CC3)ccc2o1  -0.646%
58. Cc1ccc(/C=C/C(=O)NCCCN2CCN(CCCNC(=O)/C=C/c3ccc(C)cc3)CC2)cc1  -0.473%
59. COc1ccc(S(=O)(=O)N2CCN(CCC(=O)Nc3ccccc3F)CC2)cc1  -0.0172%
60. COc1cc(C(=O)OCCCOC(=O)c2cc(OC)c(OC)c(OC)c2)cc(OC)c1OC  0.241%
61. COc1cc(OC)cc(C(=O)OCCNC(=O)Cn2cnc3c2c(=O)n(C)c(=O)n3C)c1  0.82%
62. Cc1cccc(-c2c3c(=O)n(C)c(=O)n(C)c3cn2-c2ccccc2O)c1  1.06%
63. O=C(CN1CCN(S(=O)(=O)c2ccc(Br)cc2)CC1)Nc1ccccc1C(=O)c1ccccc1  1.26%
64. O=C(N/N=C/c1ccco1)c1cc(-c2cccs2)[nH]n1  1.93%
65. Cc1ccc(N2CCN(S(=O)(=O)c3ccc4oc(=O)ccc4c3)CC2)cc1Cl  3.42%
66. CCN(C(=S)Nc1ccc(C(C)=O)cc1)C1CCCCC1  3.5%
67. O=C(NCCc1c[nH]c2ccccc12)C(F)(F)F  3.79%
68. COc1cc(C(=O)OCCCN(C)C)cc(OC)c1OC.Cl  4.69%
69. O=c1ccc2cc(S(=O)(=O)N3CCOCC3)ccc2o1  4.83%
70. Cc1noc(C)c1C(=O)Nc1ccc(-c2nnc3n2CCCCC3)cc1  5.46%
71. Cc1nn(-c2ccccc2)c(C)c1NC(=O)COC(=O)CCCOc1ccccc1  6.69%
72. Cc1ccccc1C(=O)NCCN1CCOCC1.Cl  6.78%
73. O=C(Cn1cc([N+](=O)[O-])cn1)N1CCN(c2ccccc2)CC1  7.25%
74. Cc1ccc(Nc2c(-c3ccc(N4CCOCC4)cc3)nc3ncccn23)cc1C  7.71%
75. Cl.O=C(/C=C/c1ccc(Br)o1)NCCCN1CCOCC1  7.91%
76. CCOc1ccc(C(=O)Nc2ccccc2C(=O)O)cc1  8.2%
77. O=C(NC1CCCc2ccccc21)c1cncc(Br)c1 (stereo not drawn)  8.69%
78. CC(C)(Cc1cc(CC(C)(C)C(=O)O)cc(C(C)(C)C)c1)C(=O)O  10.4%
79. Cc1cc(C)c2oc(-c3ccc(C)c(NC(=S)NC(=O)/C=C/c4ccco4)c3)nc2c1  11.2%
80. Cc1ccc2c(c1)N(CCC(=O)NCCCN1CCCC1)C(=O)CO2  12.7%
81. CCOC(=O)c1c[nH]c2ccc3ccccc3c2c1=O  13%
82. COc1ccc(Br)cc1/C=N/N1C(=O)CSC1=S  17.3%
83. COc1ccc(NC(=O)CN2CCN(S(=O)(=O)c3ccc(Br)cc3)CC2)c(OC)c1  19.8%
84. COCCNC(=O)CN1C(=O)COc2ccc(Cl)cc21  21.8%
85. Cl.NCCOc1ccccc1OCCN  22.1%
86. COCCn1c(SCC(=O)N(C)c2c(N)n(Cc3ccccc3)c(=O)[nH]c2=O)nnc1-c1cccc(C)c1  24.7%
87. O=C(/C=C/c1ccc(F)cc1)NCCNC(=O)/C=C/c1ccc(F)cc1  35.7%
